# High-throughput results from PubChem.
# Only some compounds are listed: those with a hit (about 5.7% of all), similar ones and a draw of the others.
# RORgamma inh: qHTS for inhibitors of ROR gamma transcriptional activity; Potency, µM (highest dose often 53.6 µM), for the others: top-dose activity change, negative = inhibition, actives largely listed as inhibitors; Drosophila S2 Gal4-RORgamma UAS-luciferase reporter, 20 h; Nuclear receptor ROR-gamma (Mus musculus), P51450; hit rate 5.4% among 310,000; note: nearly all actives have a fitted effect of over 60% in size
# Target sequence (P51450 whole entry, looked up, the tested form may be a part): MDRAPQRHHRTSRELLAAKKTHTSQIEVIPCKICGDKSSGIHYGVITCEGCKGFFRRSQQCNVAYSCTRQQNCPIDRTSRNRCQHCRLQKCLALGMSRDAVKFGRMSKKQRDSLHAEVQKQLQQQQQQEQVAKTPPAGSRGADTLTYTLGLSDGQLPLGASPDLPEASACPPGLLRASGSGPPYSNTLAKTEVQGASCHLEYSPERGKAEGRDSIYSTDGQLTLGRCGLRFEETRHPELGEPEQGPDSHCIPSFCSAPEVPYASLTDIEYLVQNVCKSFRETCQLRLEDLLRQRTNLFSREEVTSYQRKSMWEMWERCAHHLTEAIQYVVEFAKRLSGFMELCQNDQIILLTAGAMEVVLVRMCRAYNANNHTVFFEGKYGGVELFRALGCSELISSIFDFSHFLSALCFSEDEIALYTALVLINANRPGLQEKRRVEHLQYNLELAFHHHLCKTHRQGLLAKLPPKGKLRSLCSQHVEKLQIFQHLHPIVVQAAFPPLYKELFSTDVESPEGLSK
#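 ROR gamma transcriptional activity was tracked as Gal4-UAS luciferase output in stably transfected Drosophila Schneider cells, with compound added 1 hr before 700 uM copper sulfate induction and a 20 hr ambient-temperature incubation.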
# VP16 counter: VP16 counterscreen qHTS for inhibitors of ROR gamma transcriptional activity | Drosophila S2 Gal4-VP16 UAS-luciferase, luminescence, 20 h | Potency, µM (top dose mostly 53.6 µM), inactives show at the top dose activity, negative = inhibition, actives largely listed as inhibitors | hit rate 3.5% among 310,000;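 note: Gal4-VP16 expression switched on by copper sulfate through the metallothionein promoter; nearly all actives have a fitted effect of over 50% in size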
# B2AR arrestin: qHTS assay of beta-arrestin-biased ligands of beta2-adrenergic receptor. beta-arrestin recruitment to beta2AR, cell-based reporter. hit rate 0.02% among 330,000. Beta-2 adrenergic receptor (Homo sapiens), P07550. Potency, µM (top dose mostly 46.1 µM), for inactives: at the highest dose activation, hits mostly activators;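 note: 0% = DMSO controls and full agonism = EC100 isoproterenol or metaproterenol; nearly all actives have a fitted effect of over 65% in size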
# NPSR antag: qHTS Assay for Antagonists of the Neuropeptide S Receptor: cAMP Signal Transduction. CHO-NPSR cells, cAMP TR-FRET, antagonist mode. Potency, µM (titrated, usually from 38.3 µM), without a hit: at the top dose activity change, negative = inhibition, usual class: inhibitors. AID 1461, 2008. Q6W5P4. hit rate 1% among 220,000; note: nearly all actives have a fitted effect of over 50% in size
# * = called active by the depositor; ? = inconclusive; . = not tested or not shown; [ ] = remark or other dose. Calls come from the whole dose curve; as a rule, active = well fitted curve in the direction sought with a large enough effect; inconclusive = small, poorly fitted or top-dose-only effect, or another doubt; inactive = no such curve, though single readings can be large; an effect the other way counts as inactive or inconclusive. Unless noted, % is set by controls: 0 for no effect and ±100 for the full control effect; potency is the fitted concentration of half-maximal effect.
SMILES,RORgamma inh,VP16 counter,B2AR arrestin,NPSR antag
Cc1ccc(/C=C2\CCCC3=C2NC(=S)NC3c2ccc(C)cc2)cc1 (centres undefined),-43%,-26%,0%,-10%
Cc1cc(N/N=C/c2ccc([N+](=O)[O-])o2)nc2ccccc12,11µM*,?,0%,-17%
O=C(NN=C1c2ccccc2-c2ccccc21)c1ccccc1Br,7.1µM*,10µM*,0%,-26%[46.1 µM]
COc1ccc(S(=O)(=O)Nc2ccc(OCC(=O)O)cc2)c2ccccc12,11%,0%,-1%,.
CCN(CC)CCNC(=O)c1ccc(NC(=O)c2ccccc2-c2ccc(C(F)(F)F)cc2)cc1,?,?,0%,.
CC(C)(C)c1ccc(C(=O)O/N=C(\N)c2ccccn2)cc1,0.16µM*,5µM*,0%,.
CCn1c(-c2cccn(Cc3ccccc3)c2=O)n[nH]c1=S,-32%,8%,0%,-5%
CCn1c(CC(C)C)n[nH]c1=S,?,-1%,-1%,-6%[46.1 µM]
CCC(CC)C(=O)N(CCc1ccc(OC)cc1)Cc1nc2ccccc2c(=O)[nH]1,5µM*,10µM*,-1%,-28%[46.1 µM]
CCCc1c(C)nc(N2CCN(c3ccccc3F)CC2)[nH]c1=O,1%[1.91 µM],-1%,0%,.
O=C(NNC(=S)Nc1ccc(Br)cc1)c1cccnc1,10µM*,?,0%,.
C#CCCCO/N=C1/C[C@@H](O)[C@@H](O)[C@@H]2[C@@H]3C(=O)N(Cc4ccc5c(c4)OCO5)C(=O)[C@H]3CC[C@@H]12,2%[10 µM],-4%[10 µM],.,.
COC(=O)c1ccc(NC(=O)C[n+]2ccccc2)cc1,14%,-3%,4%,.
CN(Cc1c(C(=O)N2CCc3ccccc3C2)nc2ccc(Cl)cn12)C(C1CC1)C1CC1,-16%,-17%,0%,60%
CCC(CC)c1nnc(NC(=O)c2cc(-c3ccccc3)nc3ccccc23)s1,10µM*,11µM*,0%,7%[46.1 µM]
O[C@@H]1CO[C@H]2C1OC[C@@H]2O (some centres undefined),5%,-11%,.,.
C/C(=N\Nc1nc(C)c(C)s1)c1ccc([N+](=O)[O-])cc1,11µM*,?,0%,10%
CN(C)S(=O)(=O)c1ccc(C(=O)Nc2nnc(-c3ccco3)o2)cc1,1µM*,3.2µM*,0%,-5%
C=C1c2ccccc2NC(=S)N1Cc1ccc2c(c1)OCO2,3.2µM*,?,-1%,-36%
Cc1ccc(-c2cnc(SCC(=O)N3CCCc4ccccc43)n2C)cc1,11µM*,-13%,0%,-26%[46.1 µM]
Cc1ccccc1NC(=O)C(C)Sc1nnc(-c2ccncc2)n1CC1CCCO1 (centres undefined),4%,-9%,0%,.
Cc1noc(C)c1C(=O)Nc1nc2ccc(S(C)(=O)=O)cc2s1,-32%,11µM*,0%,.
COc1ccc(S(=O)(=O)N/N=C\c2ccc3c(c2)OCO3)c(OC)c1,?,11µM*,0%,.
NC(=O)C1CCN(c2oc(-c3cccs3)nc2S(=O)(=O)c2ccc(Br)cc2)CC1,.,.,-1%,.
Cc1ccc(C(=O)N(CCCN(C)C)c2nc3ccc(Cl)cc3s2)cc1C,10µM*,18µM*,0%,-46%
SMILES,RORgamma inh,VP16 counter,B2AR arrestin,NPSR antag
O=C(c1ccc(NC(=S)NCc2ccco2)cc1)N1CCCCC1,25%,16%,0%,10%
CO[C@H]1COC(=O)C/C=C\[C@@H](C)COC(=O)[C@@H](CCSC)NC(=O)C/C=C\[C@@H]1C,-30%[10 µM],6%[10 µM],.,.
CCOC(=O)N=Nc1c(O)n(CC(=O)OC)c2ccccc12,3%,4%,0%,-17%
c1ccc2[nH]c(NN=C3CCCCCC3)nc2c1,11µM*,?,?,-42%
CCc1nnc(NC(=O)CSc2nccn2-c2cccc(C)c2C)s1,2.8µM*,18µM*,7%,3%[46.1 µM]
C#CCn1c(S(=O)(=O)Cc2ccccc2Cl)nc(-c2ccccc2)c1-c1ccccc1,-2%,0%,0%,10µM*
Cc1cccc2sc(N(CCCN(C)C)C(=O)c3ccc(S(=O)(=O)N4CCc5ccccc5C4)cc3)nc12,?,11µM*,0%,.
CCCCCCCCC(=O)NNC(=O)c1c(O)c2ccccc2n(CC)c1=O,-11%,-2%,-1%,-18%
CCOC(=O)N1CCN(C(=O)c2ccc3c(=O)n(Cc4ccc(OC)cc4)c(=S)[nH]c3c2)CC1,26%,?,-1%,-18%
Fc1ccc(Oc2nc(-c3ccccn3)nc3ccccc23)cc1,0.71µM*,2.5µM*,0%,36%
CC1=NN(C(=O)Cc2ccc([N+](=O)[O-])cc2)C(O)(c2cccnc2)C1 (centres undefined),14µM*,-6%[0.365 µM],0%,-9%[46.1 µM]
Cc1cccc(NCC(=O)N/N=C\c2ccc[nH]2)c1,8.9µM*,?,-1%,1%
O=C(Nc1ccc(O)c(-c2nc3ccccc3o2)c1)C1(c2ccccc2)CCCC1,5.6µM*,8.9µM*,0%,-24%[46.1 µM]
Cc1ccc(OCC(=O)NNC(=S)NC(=O)C2CC2)c(C)c1,8.9µM*,-22%,0%,.
COCCn1c(=O)c(-c2ccc(Cl)cc2)nc2cnc(Oc3ccccc3)nc21,11%,11%,.,.
C=CCOc1c(Cl)cc(CNn2cn[nH]c2=S)cc1OC,8.9µM*,?,0%,-10%
CSc1cccc(NC(=S)N(CCCN2CCCC2)Cc2cccn2Cc2ccc(Cl)cc2)c1,13µM*,-2%,0%,5µM*
O=C(O)c1ccc(-c2sc(Nc3ccccc3)n[n+]2-c2ccc(F)cc2)cc1,-9%,4%,0%,.
O=C(Nc1nnc(-c2ccc(Cl)cc2)o1)c1cccc(N2C(=O)CCC2=O)c1,3.2µM*,2.2µM*,-4%,-2%
CCCCNc1nc(C)nc2c1nc(-c1ccccc1)n2CCN1CCCC1,-41%,-3%,.,.
CC(Oc1ccc(Br)cc1)C(=O)NCCCN1CCCC1=O (centres undefined),.,.,0%,.
O=C(Cc1ccccc1)N/N=C/c1ccccc1Cl,?,-3%,-1%,-1%[46.1 µM]
Cc1sc(NC(=S)NC(=O)C(C)(C)C)c(C(N)=O)c1C,-3%,2%,0%,-7%[46.1 µM]
C/C(=N\NC(=O)c1cc(O)cc(O)c1)c1ccc(NC(=O)Cc2ccccc2)cc1,?,26%,-1%,.
Cc1cc(-c2ccc(N=Nc3c(S(=O)(=O)O)cc4cc(S(=O)(=O)O)cc(N)c4c3O)c(C)c2)ccc1N=Nc1c(S(=O)(=O)O)cc2cc(S(=O)(=O)O)cc(N)c2c1O,14µM*,13µM*,0%,.
COc1cc(/C=C(\C#N)C(=O)NC2CCCCC2)ccc1OCc1ccc(C(=O)O)cc1,13µM*,?,0%,-52%
